Screening results as filed in PubChem BioAssay.
A selection: hits, their analogues and other compounds. The true share with any hit is near 12%.
PLK1 PBD inh – blocks phosphopeptide binding to human PLK1 polo-box domain | P53350 | Potency, µM, usual class: inhibitors | actives 2.8% (n = 360,000) | Plk1 PBD binding of FITC phosphopeptide, fluorescence polarization; further: series mostly up to about 57 µM; nearly all actives have a fitted effect of over 65% in size
Target sequence (P53350 whole entry, looked up, the tested form may be a part): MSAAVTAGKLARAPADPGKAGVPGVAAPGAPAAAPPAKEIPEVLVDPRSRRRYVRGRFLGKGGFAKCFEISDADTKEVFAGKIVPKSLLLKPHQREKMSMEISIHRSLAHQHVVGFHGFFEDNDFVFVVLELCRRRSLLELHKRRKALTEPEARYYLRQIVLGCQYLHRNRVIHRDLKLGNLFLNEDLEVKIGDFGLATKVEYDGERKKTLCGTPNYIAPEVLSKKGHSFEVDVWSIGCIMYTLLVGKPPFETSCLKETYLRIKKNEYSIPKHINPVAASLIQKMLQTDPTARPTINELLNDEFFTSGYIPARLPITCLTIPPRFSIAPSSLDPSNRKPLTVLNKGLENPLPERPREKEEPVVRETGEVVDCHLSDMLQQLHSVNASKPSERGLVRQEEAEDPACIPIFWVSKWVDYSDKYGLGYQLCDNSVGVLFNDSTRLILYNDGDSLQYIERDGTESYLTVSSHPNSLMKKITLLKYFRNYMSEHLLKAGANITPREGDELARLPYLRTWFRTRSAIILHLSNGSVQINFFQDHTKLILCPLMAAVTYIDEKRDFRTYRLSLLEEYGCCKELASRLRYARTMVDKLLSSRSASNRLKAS
G9a block – blocks human histone lysine methyltransferase G9a | Q96KQ7 | G9a H3K9 monomethylation, AlphaScreen, 2 h | Potency, µM (top dose mostly 102 µM), usual class: inhibitors | actives 8.8% (n = 350,000); further: nearly all actives have a fitted effect of over 75% in size
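Enzyme 20 nM + cpd, 15 min RT; add b-H3K9 pep 500 nM / SAM 20 uM; 2 h RT; anti-H3K9me1 Ab 0.5 ug/mL + SA donor / anti-rabbit acceptor beads 20 ug/mL each, 10 min; AlphaScreen read.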
Sfp PPTase inh – inhibitors of Bacillus subtilis Sfp phosphopantetheinyl transferase; AID 1490; actives 3.5% (n = 310,000); Potency, µM, actives largely listed as inhibitors; Biochemical Sfp PPTase activity, qHTS; Q9F4F7;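 further: the enzyme is Sfp with the accession as filed and its product quenches rhodamine fluorescence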
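Compounds were incubated with enzyme (final 15 nM) for 15 min at room temperature before substrate addition started the reaction. Fluorescence at 525 nm excitation, 598 nm emission was recorded immediately and after 30 minutes.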
JMJD2A Tudor – blocks the human JMJD2A Tudor domain; AlphaScreen JMJD2A-Tudor / H3K4me3 peptide binding; Potency, µM (series often up to 114 µM), most hits filed as inhibitors; actives 4.4% (n = 390,000); AID 504339; O75164; further: nearly all actives have a fitted effect of over 50% in size
HP1b binding inh – blocks HP1-beta chromodomain binding to methylated histone tails. AlphaScreen HP1-beta / biotin-H3K9me3 peptide binding. Potency, µM (series often up to 114 µM), usual class: inhibitors. actives 0.56% (n = 390,000). AID 540317; further: nearly all actives have a fitted effect of over 70% in size
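HP1-beta protein (50 nM final) preincubated 30 min at room temperature with biotinylated H3(1-18)K9me3 peptide (50 nM) in PBS pH 7.4, 0.01% Tween-20, then compound added for 30 min. AlphaScreen streptavidin donor/nickel chelate acceptor beads (10 ug/mL final), 30 min dark, luminescence read.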
BAZ2B inh – inhibitors of human BAZ2B bromodomain | Q9UIF8 | AlphaScreen BAZ2B-H3K14Ac peptide displacement | Potency, µM (top dose mostly 114 µM), actives largely listed as inhibitors | actives 4.4% (n = 360,000); further: nearly all actives have a fitted effect of over 60% in size
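Compounds, titrated to a top concentration of 110 uM, were incubated 30 min at room temperature with preformed BAZ2B/acetyl-K14 H3 peptide complex (50 nM each). Proximity signal was measured by AlphaScreen after 20 min with beads.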
A number is an active result; i = inactive; ? = inconclusive; nt = not tested or not shown; [ ] = dose if it differs, or a comment. The call rests on the fitted dose curve; in most records, active means well fitted curve in the direction sought with a large enough effect; inconclusive means small, poorly fitted or top-dose-only effect, or another doubt; inactive means no such curve, though single readings can be large; an effect the other way counts as inactive or inconclusive.

SMILES | PLK1 PBD inh | G9a block | Sfp PPTase inh | JMJD2A Tudor | HP1b binding inh | BAZ2B inh
COc1ccc(NC2CCCN(C(=O)CSc3ccncc3)C2)cc1 (stereo unspecified) | i | 39.8µM | ? | i | i | 50.1µM
CCc1cccc2c(C(=S)N3CCCC3)c[nH]c12 | i | i[12.7 µM] | i | i | i | i
COCCCNC(=O)CCc1c(C)nc2nc(-c3cc(OC)cc(OC)c3)nn2c1C | nt | i | nt | i | i | i
CC(=O)Nc1cccc(NC(=O)CCc2ccccc2)c1 | i | ? | i | i | i | i
O=C1CCN(CCc2ccccc2)CCN1C(CSc1ccc(Br)cc1)Cc1ccccc1 (stereo unspecified) | nt | nt | i | i | i | nt
CC(C)(C)NC(=O)CSc1nnc(NC(=O)CCn2cnc3ccccc3c2=O)s1 | i | i | i | 25µM | i | i
O=C(Nc1cc(Cl)ccc1F)c1ccc(-n2cncn2)c([N+](=O)[O-])c1 | i | 56.2µM | nt | i | i | i
S=c1[nH]nc(-c2cc(-c3ccccc3)n[nH]2)n1/N=C/c1ccc(Br)s1 | ? | 28µM | 25µM | ? | ? | 56µM
CCOc1ccc(NC(=O)c2ccc(-c3nc(COc4ccccc4)c(C)o3)cc2)cc1 | nt | i | nt | i | i | i
Cc1cc(C)c(OCCCON2C(=O)CCC2=O)c(Br)c1 | i | i[12.7 µM] | i | i | i | i
Cc1cc(C)cc(OC2CCCCC2NS(=O)(=O)c2ccccc2)c1 (stereo unspecified) | i | i | i | i | i | i
O=C(CNC(=O)c1ccc2ccccc2c1)OC(C(=O)Nc1cc(C(F)(F)F)ccc1Cl)c1ccccc1 (stereo unspecified) | nt | nt | nt | i | nt | nt
CC1CC1C(=O)OCC(=O)Nc1ccc(N=Nc2ccccc2)cc1 (stereo unspecified) | i | 35µM | i | i | ? | 28µM
CCCOc1ccc(C(=O)NNC(=S)NC(=O)CC)cc1 | i | 8.9µM | i | 32µM | i | i
CC(=O)c1c(C)[nH]c(C(=O)OCC(=O)N2CCN(S(=O)(=O)c3ccc(C)cc3)CC2)c1C | i | i[12.7 µM] | nt | i | i | 50.1µM
CCN1CCN(c2nc3c(C)cccn3c(=O)c2/C=C(\C#N)S(=O)(=O)c2ccc(Cl)cc2)CC1 | i | 32µM | i | ? | ? | ?
CCOC(=O)N1CCN(C(=O)C2CCCN(S(=O)(=O)c3ccc(C)cc3)C2)CC1 (stereo unspecified) | i | i | i | i | i | ?
COc1cc(/C=C(/C#N)C(=O)NC(C)c2ccccc2)cc(OC)c1O (stereo unspecified) | i | 14µM | i | i | i | ?
Cc1ccc(NC(=O)CSc2nnc(N)s2)cc1S(=O)(=O)N1CCOCC1 | i | 50µM | nt | i | i | i
CCOc1ccc(S(=O)(=O)c2cc3cccc(OCC)c3oc2=O)cc1 | nt | i | nt | i | i | i
Cc1ccc(S(=O)(=O)N(Cc2cc3ccccc3[nH]c2=O)c2cccc(C)c2)cc1 | 30µM | i | i | i[11.4 µM] | i | i
N#C/C(=C\c1cc(Br)c(O)c(Br)c1)c1nc2ccccc2c(=O)[nH]1 | nt | i | nt | ? | i | ?
N#Cc1ccc(C(=O)Nc2cccc(S(=O)(=O)NC3=NCCC3)c2)cc1 | i | nt | nt | i | i | nt
O=C(CSC1=NCCS1)Nc1nc2c(s1)CCCC2 | ? | 40µM | 56µM | i | i | ?
CCCCCCCCCCCCCCC/C=C/[C@@H](O)[C@H](NC(=O)CCCCCCCCCCCCC)OC (tested in a mixture with another compound) | nt | 20µM | nt | nt | nt | nt
SMILES | PLK1 PBD inh | G9a block | Sfp PPTase inh | JMJD2A Tudor | HP1b binding inh | BAZ2B inh
O=C(Cc1ccccc1)Nc1sc2c(c1C(=O)Nc1ccccc1)CCCCC2 | nt | ? | nt | ? | i | ?
Cc1ccc(CNC(=O)CCCOc2cc(=O)n(C)c3ccccc23)o1 | i | ? | 22µM | i | i | i
O=C(Nc1cccn(Cc2c(Cl)cccc2Cl)c1=O)C1CC1 | 27µM | i | i | i | i | ?
COc1ccc2nc3oc(C(=O)N4CCN(c5cccc(Cl)c5)CC4)cc3cc2c1 | i | ? | 11µM | i | i | i
O=C(CSc1ccccn1)N/N=C/c1ccccc1[N+](=O)[O-] | i | i | i | i | i | i
COc1ccccc1-n1c(C)nc(=O)c(-c2ccccc2)c1C | i | i[12.7 µM] | i | i | i | i
COc1ccc(NS(=O)(=O)c2cnc(N)nc2)cc1Cl | nt | i | nt | 50µM | i | i
CCC(C)C(NC(=O)OC(C)(C)C)C(=O)NC(C)C(N)=O (stereo unspecified) | i | i | i | i | i | i
CC(=O)C1=C(O)C(=O)N(Cc2cccnc2)C1c1ccc(C(C)C)cc1 (stereo unspecified) | i | 56.2µM | i | i | i | i
COc1ccc2occ(C(=O)c3ccccc3)c2c1 | i | i | ? | i | i | i
O=C(CSc1ccccc1C(=O)O)NCc1ccco1 | i | i | i | i | i | ?
C=CS(=O)(=O)c1sc(Cl)c(N2CCOCC2)c1[N+](=O)[O-] | 0.53µM | 8.9µM | 22µM | 79µM | ? | ?
CN(c1ccc(O)cc1)S(=O)(=O)c1ccc2ccccc2c1 | i | i | i | i | i | i
CN(C(=O)COC(=O)CSc1ccc([N+](=O)[O-])cc1)c1ccccc1 | 13µM | i | nt | 79µM | ? | i
Cc1cccc(C(=O)N/N=C/c2ccoc2)c1 | i | i | i | i | i | 50µM
CC(C)c1nc2sc3c(=O)[nH]cnc3c2c2c1CCCC2 | i | nt | i | i | i | i
O=C1c2ccccc2NC(c2ccccc2OCc2ccccc2)N1Cc1ccco1 (stereo unspecified) | nt | nt | nt | i | i | nt
CCN1CCN(CCNC(=O)c2ccc(/C=C3\Sc4ccccc4N(Cc4ccccc4F)C3=O)cc2)CC1 | ? | 50µM | 79µM | 56µM | i | ?
COc1ccc(C(=O)C2CCCN(C(=O)c3ccc(C(C)=O)s3)C2)c(C)c1 (stereo unspecified) | 29.9µM | i[12.7 µM] | i | i | i | i
CCC(C)c1ccc(S(=O)(=O)N2CCN(S(=O)(=O)c3ccc(NC(C)=O)cc3)CC2)cc1 (stereo unspecified) | i | i | i | i | i | i
O=C(Nc1ccccc1Cl)c1cc2c(-c3ccccc3)nn(-c3ccccc3)c2s1 | nt | i | nt | i | i | i
Cc1ccc(N=Cc2cc(C)n(C3CCCC3)c2C)cc1 | i | i[0.0925 µM] | i | i | i | ?
